Data: PubChem BioAssay (EPA / NIEHS)
Calls of active or inactive are those of the source. Rule for the calls: active = hit-call score of the fitted dose curve at least 0.9, where 1 is the maximum; inactive = score below 0.9.

Legend:
Conditions in all cases: mRNA level, 48 h; actives raise or lower the signal
[1] = read-out: Cytochrome P450 (CYP24A1), CYP24A1 (gene 1591); test: LTEA_HepaRG_CYP24A1: Life Technologies and Expression Analysis (LTEA) Assay for Cytochrome P450 (CYP24A1) using HepaRG (AID 2283478)
Outline: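 HepaRG cells plated 48 h, then exposed in duplicate in serum-free induction medium for 48 h to 8-point half-log series from 100 uM in 0.5% DMSO. CYP24A1 mRNA by Fluidigm qRT-PCR, normalized to ACTB, GAPDH, POLR2A; bidirectional fit versus DMSO.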

[2] = read-out: Cytochrome P450 (CYP1A2), CYP1A2 (gene 1544); test: LTEA_HepaRG_CYP1A2: Life Technologies and Expression Analysis (LTEA) Assay for Cytochrome P450 (CYP1A2) using HepaRG (AID 2283479)
Outline: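 Differentiated human HepaRG cells in serum-free induction medium exposed 48 hours in duplicate to 8 half-log concentrations from 100 uM, 0.5% DMSO. CYP1A2 mRNA quantified by qRT-PCR, normalized to ACTB, GAPDH and POLR2A; bidirectional fitting versus DMSO.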

[3] = read-out: cysteine-aspartic acid protease (CASP8), CASP8 (gene 841); test: LTEA_HepaRG_CASP8: Life Technologies and Expression Analysis (LTEA) Assay for cysteine-aspartic acid protease (CASP8) using HepaRG (AID 2283480)
Outline: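 qRT-PCR readout of CASP8 mRNA, normalized to three housekeeping genes, after 48 h chemical exposure of HepaRG cells; 8-point half-log series, top 100 uM, 0.5% DMSO vehicle. Bidirectional curve fitting against DMSO baseline.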

[4] = read-out: Cytochrome P450 (CYP2B6), CYP2B6 (gene 1555); test: LTEA_HepaRG_CYP2B6: Life Technologies and Expression Analysis (LTEA) Assay for Cytochrome P450 (CYP2B6) using HepaRG (AID 2283481)
Outline: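 Differentiated human HepaRG cells in serum-free induction medium, dosed in duplicate for 48 h over 8 half-log concentrations topping at 100 uM (0.5% DMSO). CYP2B6 mRNA measured by TaqMan qRT-PCR, normalized to ACTB, GAPDH, POLR2A; bidirectional fit versus DMSO.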

[5] = read-out: Cytochrome P450 2C19 (Homo sapiens) (UniProt P33261); test: LTEA_HepaRG_CYP2C19: Life Technologies and Expression Analysis (LTEA) Assay for CYP2C19 using HepaRG (AID 2283482)
Outline: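 Differentiated HepaRG cells in serum-free induction medium exposed 48 h in duplicate, 8 concentrations from 100 uM by half-log steps in 0.5% DMSO. CYP2C19 mRNA measured by TaqMan qRT-PCR, normalized to ACTB, GAPDH, POLR2A. Bidirectional fit versus DMSO.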

CYP2C8 (gene 1558) = test: LTEA_HepaRG_CYP2C8: Life Technologies and Expression Analysis (LTEA) Assay for CYP2C8 using HepaRG (AID 2283483)
Outline: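 HepaRG (human liver line), 48 h chemical exposure, 8-pt half-log series from 100 uM, 0.5% DMSO vehicle. Readout: CYP2C8 transcript by qRT-PCR, housekeeping-normalized. Bidirectional fit vs DMSO baseline.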

CYP2C9 (gene 1559) = test: LTEA_HepaRG_CYP2C9: Life Technologies and Expression Analysis (LTEA) Assay for CYP2C9 using HepaRG (AID 2283484)
Outline: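 HepaRG, 48 h dosing, 8-pt half-log series, top 100 uM, 0.5% DMSO vehicle. Read-out: CYP2C9 transcript by TaqMan qRT-PCR, housekeeping-normalized (ACTB/GAPDH/POLR2A). Gain or loss fitted vs DMSO baseline.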

CYP2E1 (gene 1571) = test: LTEA_HepaRG_CYP2E1: Life Technologies and Expression Analysis (LTEA) Assay for CYP2E1 using HepaRG (AID 2283485)
Outline: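 CYP2E1 transcript was measured by TaqMan qRT-PCR in human HepaRG cultures after 48 h chemical exposure (top 100 uM, half-log steps, 0.5% DMSO vehicle). Housekeeping-gene normalization; gain or loss fitted relative to DMSO baseline.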

CYP4A11 (gene 1579) = test: LTEA_HepaRG_CYP4A11: Life Technologies and Expression Analysis (LTEA) Assay for CYP4A11 using HepaRG (AID 2283486)
Outline: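 Differentiated HepaRG cells, 48 h after plating, exposed in duplicate for 48 h to 8 half-log concentrations up to 100 uM in 0.5% DMSO in serum-free induction medium. CYP4A11 mRNA measured by TaqMan qRT-PCR, normalized to ACTB, GAPDH and POLR2A.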

[6] = read-out: Cytochrome P450 3A4 (Homo sapiens) (UniProt P08684); test: LTEA_HepaRG_CYP3A4: Life Technologies and Expression Analysis (LTEA) Assay for CYP3A4 using HepaRG (AID 2283487)
Outline: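 HepaRG, 48 h exposure, 8-pt CRC from 100 uM (half-log), 0.5% DMSO, duplicates; serum-free induction medium. Readout: CYP3A4 mRNA, qRT-PCR, ACTB/GAPDH/POLR2A normalization. Bidirectional fit vs DMSO.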

Sequence of Cytochrome P450 2C19 (Homo sapiens) (P33261 whole entry, looked up): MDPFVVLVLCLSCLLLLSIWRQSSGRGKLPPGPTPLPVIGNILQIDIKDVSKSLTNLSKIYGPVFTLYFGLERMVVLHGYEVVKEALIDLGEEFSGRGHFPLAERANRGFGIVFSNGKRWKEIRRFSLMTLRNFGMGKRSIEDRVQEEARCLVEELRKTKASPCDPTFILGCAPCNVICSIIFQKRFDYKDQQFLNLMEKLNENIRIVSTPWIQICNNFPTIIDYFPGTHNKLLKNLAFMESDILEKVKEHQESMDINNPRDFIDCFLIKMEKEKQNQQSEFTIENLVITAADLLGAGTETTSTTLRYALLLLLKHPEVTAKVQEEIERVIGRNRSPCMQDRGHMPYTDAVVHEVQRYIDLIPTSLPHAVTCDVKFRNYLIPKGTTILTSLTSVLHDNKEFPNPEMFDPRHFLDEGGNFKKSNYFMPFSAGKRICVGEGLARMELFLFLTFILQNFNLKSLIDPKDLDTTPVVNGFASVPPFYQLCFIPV
Sequence of Cytochrome P450 3A4 (Homo sapiens) (P08684 whole entry, looked up): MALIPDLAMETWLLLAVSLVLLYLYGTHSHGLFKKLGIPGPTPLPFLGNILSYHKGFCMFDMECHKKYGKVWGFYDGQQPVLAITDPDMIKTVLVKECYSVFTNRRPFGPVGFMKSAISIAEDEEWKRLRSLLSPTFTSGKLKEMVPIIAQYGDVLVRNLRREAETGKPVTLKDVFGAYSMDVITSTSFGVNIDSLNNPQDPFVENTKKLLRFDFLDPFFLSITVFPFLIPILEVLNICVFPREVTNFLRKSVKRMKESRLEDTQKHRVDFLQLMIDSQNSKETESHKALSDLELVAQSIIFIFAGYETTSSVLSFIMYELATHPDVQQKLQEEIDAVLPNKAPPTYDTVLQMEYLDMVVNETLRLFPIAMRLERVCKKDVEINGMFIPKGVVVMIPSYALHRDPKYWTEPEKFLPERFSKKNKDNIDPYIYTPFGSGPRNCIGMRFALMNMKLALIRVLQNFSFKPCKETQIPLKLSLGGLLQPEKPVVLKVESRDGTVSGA

SMILES: OCCC(F)(F)C(F)(F)C(F)(F)C(F)(F)C(F)(F)C(F)(F)F
- outcome [1]: inactive
- outcome [2]: inactive
- outcome [3]: inactive
- outcome [4]: inactive
- outcome [5]: inactive
- outcome (CYP2C8 (gene 1558)): inactive
- outcome (CYP2C9 (gene 1559)): inactive
- outcome (CYP2E1 (gene 1571)): inactive
- outcome (CYP4A11 (gene 1579)): inactive

SMILES: CCC(=C(c1ccc(O)cc1)c1ccc(OCCN(C)C)cc1)c1ccccc1
- outcome [1]: inactive
- outcome [2]: inactive
- AC50 [3]: 75.9 µM (active)
- AC50 [4]: 3.08 µM (active)
- AC50 [5]: 91.4 µM (active)
- AC50 (CYP2C8 (gene 1558)): 2.39 µM (active)
- outcome (CYP2E1 (gene 1571)): inactive
- AC50 (CYP4A11 (gene 1579)): 84.4 µM (active)

SMILES: CCCOc1sc(C(=O)N2CCC(c3cc(CN)ccc3F)CC2)c(C)c1Br
- outcome [1]: inactive
- outcome [2]: inactive
- outcome [3]: inactive
- AC50 [4]: 1.96 µM (active)
- outcome [5]: inactive
- outcome (CYP2C8 (gene 1558)): inactive
- outcome (CYP2E1 (gene 1571)): inactive
- outcome (CYP4A11 (gene 1579)): inactive
- outcome [6]: inactive

SMILES: CCOC(=O)CC(O)(CC(=O)OCC)C(=O)OCC
- outcome [1]: inactive
- outcome [2]: inactive
- outcome [3]: inactive
- outcome [4]: inactive
- outcome [5]: inactive
- outcome (CYP2C8 (gene 1558)): inactive
- outcome (CYP2E1 (gene 1571)): inactive
- outcome (CYP4A11 (gene 1579)): inactive

SMILES: Oc1cc2ccccc2c2ccccc12
- outcome [1]: inactive
- AC50 [2]: 22.4 µM (active)
- outcome [3]: inactive
- outcome [4]: inactive
- outcome [5]: inactive
- outcome (CYP2C8 (gene 1558)): inactive
- outcome (CYP2E1 (gene 1571)): inactive
- outcome (CYP4A11 (gene 1579)): inactive

SMILES: c1ccc2c(c1)Cc1ccccc1-2
- outcome [1]: inactive
- outcome [2]: inactive
- outcome [3]: inactive
- AC50 [4]: 31.9 µM (active)
- outcome [5]: inactive
- outcome (CYP2C8 (gene 1558)): inactive
- outcome (CYP2E1 (gene 1571)): inactive
- outcome (CYP4A11 (gene 1579)): inactive

SMILES: CCN(CC)CCNc1ccc(CNC=O)c2sc3ccc(OC)cc3c(=O)c12
- outcome [1]: inactive
- outcome [2]: inactive
- AC50 [3]: 50 µM (active)
- AC50 [4]: 7.58 µM (active)
- outcome [5]: inactive
- outcome (CYP2C8 (gene 1558)): inactive
- AC50 (CYP2E1 (gene 1571)): 12.8 µM (active)
- AC50 (CYP4A11 (gene 1579)): 26 µM (active)

SMILES: CC[C@H](C)[C@@H](C(=O)O)n1sc2ccccc2c1=O
- outcome [1]: inactive
- AC50 [2]: 50 µM (active)
- outcome [3]: inactive
- AC50 [4]: 10.1 µM (active)
- outcome [5]: inactive
- outcome (CYP2C8 (gene 1558)): inactive
- outcome (CYP2E1 (gene 1571)): inactive
- outcome (CYP4A11 (gene 1579)): inactive
- outcome [6]: inactive

SMILES: O=C(OCCOCCOC(=O)c1ccccc1)c1ccccc1
- outcome [1]: inactive
- AC50 [2]: 68.9 µM (active)
- outcome [3]: inactive
- outcome [4]: inactive
- outcome [5]: inactive
- outcome (CYP2C8 (gene 1558)): inactive
- outcome (CYP2E1 (gene 1571)): inactive
- outcome (CYP4A11 (gene 1579)): inactive
- outcome [6]: inactive

SMILES: CC1=C(/C=C/C(C)=C/C=C/C(C)=C/C(=O)O)C(C)(C)CCC1
- AC50 [1]: 12.8 µM (active)
- AC50 [2]: 1.75 µM (active)
- outcome [3]: inactive
- AC50 [4]: 6.58 µM (active)
- AC50 [5]: 27 µM (active)
- outcome (CYP2C8 (gene 1558)): inactive
- AC50 (CYP2E1 (gene 1571)): 20.8 µM (active)
- AC50 (CYP4A11 (gene 1579)): 4.34 µM (active)

SMILES: O=c1c(-c2ccc(O)cc2)coc2cc(O)ccc12
- outcome [1]: inactive
- outcome [2]: inactive
- outcome [3]: inactive
- outcome [4]: inactive
- outcome [5]: inactive
- outcome (CYP2C8 (gene 1558)): inactive
- outcome (CYP2E1 (gene 1571)): inactive
- outcome (CYP4A11 (gene 1579)): inactive

SMILES: CC(C)(C)CC(C)(C)c1ccc(O)c(-n2nc3ccccc3n2)c1
- outcome [1]: inactive
- AC50 [2]: 31.3 µM (active)
- outcome [3]: inactive
- AC50 [4]: 13.1 µM (active)
- AC50 [5]: 12.7 µM (active)
- outcome (CYP2C8 (gene 1558)): inactive
- AC50 (CYP2E1 (gene 1571)): 58.2 µM (active)
- AC50 (CYP4A11 (gene 1579)): 50 µM (active)

SMILES: CCCCCCC(=O)O
- outcome [1]: inactive
- AC50 [2]: 50 µM (active)
- outcome [3]: inactive
- outcome [4]: inactive
- outcome [5]: inactive
- outcome (CYP2C8 (gene 1558)): inactive
- outcome (CYP2E1 (gene 1571)): inactive
- outcome (CYP4A11 (gene 1579)): inactive

SMILES: O=C(O)c1ccccc1C(c1ccc(O)cc1)c1ccc(O)cc1
- outcome [1]: inactive
- outcome [2]: inactive
- outcome [3]: inactive
- AC50 [4]: 3.65 µM (active)
- outcome [5]: inactive
- outcome (CYP2C8 (gene 1558)): inactive
- outcome (CYP2E1 (gene 1571)): inactive
- outcome (CYP4A11 (gene 1579)): inactive
- outcome [6]: inactive

SMILES: CCCOC(=O)c1ccc(O)cc1
- outcome [1]: inactive
- outcome [2]: inactive
- outcome [3]: inactive
- outcome [4]: inactive
- outcome (CYP2C8 (gene 1558)): inactive
- outcome (CYP2E1 (gene 1571)): inactive
- outcome (CYP4A11 (gene 1579)): inactive

SMILES: CC(C)(C)c1cc(C(C)(C)C)c(O)c(C(C)(C)C)c1
- outcome [1]: inactive
- AC50 [2]: 5.21 µM (active)
- outcome [3]: inactive
- AC50 [4]: 8.66 µM (active)
- outcome [5]: inactive
- outcome (CYP2C8 (gene 1558)): inactive
- AC50 (CYP2E1 (gene 1571)): 17 µM (active)
- outcome (CYP4A11 (gene 1579)): inactive
- AC50 [6]: 8.55 µM (active)
